As usually defined, the inhibition is the change of the read-out against control, counted positive when it falls.

Molecules are shown by their SMILES. About 410 (0.44%) of roughly 94,000 compounds were called active. Only a selection was taken, and actives are over-represented in it overall. Unmarked numbers belong to inactive results.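 The calls were made as follows: active = inhibition above about 30% together with a positive call from visual inspection of the well image (limit read from the data); inconclusive = inhibition above a set limit but visual check negative; inactive = inhibition not above a set limit, visual check negative.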

For 61 molecules, inhibition results are on record in PubChem BioAssay AID796 (Columbia University Molecular Screening Center, 2007).

A short description of the test: inhibitors of IL-1B driven NFkB p65 nuclear import, primary screen, imaging, HUVEC, IL-1B stimulus, high-content imaging (AID 796).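 Also: nuclear over cytoplasmic p65 intensity ratio measured by imaging; 0% = IL-1B stimulated DMSO wells and 100% = unstimulated DMSO wells.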 To be noted: HUVEC IL-1B NFkB p65 nuclear translocation imaging; at 2 µM; hits give high values.
Take `COc1ccccc1OCc1nc2ccccc2s1`: the inhibition is 9.7%.
With `CCN(CC)C(=O)CSc1nc2ccccc2o1`, the inhibition was -3.4%.
Consider `CCOc1ccccc1NC(=O)C1CCN(S(=O)(=O)c2c(C)nn(C)c2C)CC1`, for which the inhibition was 13.5%.
As to `CCc1ccccc1NC(=O)CSc1nnc([C@@H](NC(=O)OC(C)(C)C)C(C)C)o1`, the inhibition is 0.3%.
In the case of `Nc1nc(Br)c2ccccc2c1-c1ccc(F)cc1`, the inhibition was -12.8%.
Consider `C=CCN1C(=O)C(Cc2cccc(Cl)c2)S/C1=N/N=C/c1ccco1` (stereo unspecified), for which the inhibition is 6.5%.
With `CCN1CCN(C(=O)C2(NC(=O)Nc3cccc(F)c3)CCCCC2)CC1`, the inhibition is 9.4%.
Consider `C=CCn1c(COc2ccccc2C)nnc1SCC(=O)O`, for which the inhibition was -19.2%.
Consider `O=C(COc1ccc(Cl)cc1)NCCC1=CCCCC1`, for which the inhibition is 1.3%.
For `Cc1ccc(SCC(=O)Nc2ncc(C)s2)cc1` the value was -75.7%; for `CSc1ccccc1-c1nnc(-c2ccc(Cl)cc2)o1`, -15.4%; for `O=C(CSCc1c(Cl)cccc1Cl)NN1C(=O)c2ccccc2C1=O`, 7.6%.
For `O=C(CSCc1c(F)cccc1Cl)NCC1CCCO1` (stereo unspecified) the value was -1.4%; for `COc1ccc(C(=O)NC(=S)Nc2ccccc2N2CCN(S(C)(=O)=O)CC2)cc1OC`, -15.4%; for `COc1ccc(S(=O)(=O)Nc2ccc(F)cc2)c(C)c1C`, 74% (active).
For `O=C(Nc1nnc(CCOCCOCCc2nnc(NC(=O)c3ccco3)s2)s1)c1ccco1` the value was 2.1%.
Take `CC(C)NC(=O)C(=O)N/N=C/c1ccco1`: the inhibition is -6.9%.
For the molecule `CC(=O)Nc1ccc(N2C(=O)C3C4CC(=O)C(c5ccccc54)C3C2=O)cc1` (stereo unspecified), the inhibition was 4.6%.
Take `OC(c1ccccc1)c1nccn1Cc1ccccc1` (stereo unspecified): the inhibition is -26.3%.
On to `Cc1[nH]nc(-c2ccc(OCc3cnn(-c4ccccc4)c3)cc2O)c1Oc1ccc(Cl)cc1`, for which the inhibition was -4.6%.
In the case of `COC(=O)Nc1c(C)n(C)n(-c2ccccc2)c1=O`, the inhibition was -18.8%.
As to `CN(C)c1ccnc2sc3c(=O)n(-c4ccc(Cl)cc4)cnc3c12`, the inhibition is -8.3%.
For `COc1ccc(OCC(=O)N2CCN(C(=O)c3cccs3)CC2)cc1` the value was 42.9% (active).
On to `O=S(=O)(c1cnccc1N1CCN(/N=C/c2ccc(Br)cc2)CC1)N1CCCCC1`, for which the inhibition is -15.8%.
For `CCOc1ccc(Nc2nc(Cc3nnc(SCC(=O)NC4CCCC4)n3C)cs2)cc1` the value was -8.9%; for `O=S(=O)(c1cccc2nonc12)N1CCN(c2cccc(Cl)c2)CC1`, -0.1%.
For `CCCOC(=O)Nc1sc2c(c1C(=O)OCC)CCC2` the value was 4.6%; for `c1ccc(COc2ccccc2CNCc2cccnc2)cc1`, -12.3%; for `COc1ccc(C2=NOC3(CC(=O)N(c4ccc(Cl)cc4)C3=O)C2)c(OC)c1` (stereo unspecified), 0.4%.
Regarding `COc1ccc(OC)c(S(=O)(=O)Nc2ccccc2F)c1`, the inhibition was -16.7%.
`COc1ccccc1C1C2=C(COC2=O)Nc2cc3c(cc21)OCO3` (stereo unspecified): the inhibition was 39.9% (active).
On to `O=C(Nc1ncc2c(n1)-c1ccccc1OC2)c1ccc(Cl)cc1`, for which the inhibition was 3.3%.
Consider `CN(C)/C=C(\C#N)C(=O)c1cccnc1Oc1ccc(F)cc1F`, for which the inhibition was 5.5%.
Regarding `CC1=NN(Cc2ccccc2)C(=O)/C1=C/c1ccc(N(C)C)cc1`, the inhibition is -0.4%.
For `O=C(Nc1ccccc1-c1nnn(CC(=O)N2CCCc3ccccc32)n1)c1cccc(Cl)c1` the value was 9.4%.
For `COc1ccc(CC(=O)Nc2ccc(-c3nnc(-c4ccc(C)cc4)o3)cc2)cc1`, the inhibition is -3.1%.
Take `COC(=O)c1ccc(CSc2ccc3nnc(-c4ccccc4)n3n2)o1`: the inhibition was -0.1%.
Regarding `CSc1nc(N(C)NC(=O)c2cccc(C)c2)c2ccccc2n1`, the inhibition was 34.2% (active).
As for `CN(C(=O)CSc1nc(C2CC2)nc2ccccc12)c1nc(-c2ccccc2)cs1`, the inhibition is 6.8%.
For `COc1ccc(C(F)(F)F)cc1N/C=C\c1nnnn1-c1ccc(C)cc1` the value was 7.9%; for `COc1ccc(C2CC(c3cccs3)=Nc3ccccc3S2)cc1OC` (stereo unspecified), -4%; for `C=CCn1c(COc2ccccc2)nnc1SCC(=O)NCC(=O)OCC`, -6.1%.
For `Cn1c(C(=O)OC(C(=O)NC2CCCCC2)c2ccccn2)cc2sccc21` (stereo unspecified) the value was -1.9%; for `COc1cc(C(=O)N2CCN(C/C=C/c3ccccc3)CC2)cc(OC)c1C`, -3.7%.
With `CC(=O)c1cn(CCCCCCCCCCn2cc(C(C)=O)c(=O)[nH]c2=O)c(=O)[nH]c1=O`, the inhibition is -1.7%.
As for `Cc1occc1C(=O)NNC(=S)NCC(C)C`, the inhibition is -8.5%.
For `COC(=O)c1c(-c2cccs2)csc1NC(=O)CSc1ncnc2sc(C)c(C)c12` the value was -10.3%.
Consider `CC(CC(=O)Nc1cc(C(F)(F)F)ccc1Cl)c1ccccc1` (stereo unspecified), for which the inhibition was -2.6%.
Turning to `Cc1ccc(S(=O)(=O)N(CC(=O)N/N=C/c2ccc(F)cc2)c2cccc3cccnc23)cc1`, the inhibition is 9.5%.
Take `CC(C)(C)NS(=O)(=O)CC12CCC(CC1=O)C2(C)C` (stereo unspecified): the inhibition is 12.7%.
For `CCc1nc(C)ccc1OCC(=O)N(CC)CC` the value was 5.7%.
As for `Cc1ccc(C(=O)/C=C/c2c(C)nn(-c3ccccc3)c2Cl)cc1`, the inhibition was 15.3%.
As for `COc1ccc(C(=O)NN(C)c2nc(-c3ccccc3)cc(C)c2S(C)(=O)=O)cc1`, the inhibition was -10.1%.
For `Cc1ccc(/C=N/NC(=O)C(NC(=O)c2ccccc2)c2n[nH]c(=O)c3ccccc23)cc1` (stereo unspecified) the value was -3.6%; for `CCC(C)NC(=O)C1CCCN(C(=O)NC2CCCCC2)C1` (stereo unspecified), -6.5%.
Take `Cc1nn(C)c(Oc2ccc(Cl)cc2)c1C=O`: the inhibition is -7.4%.
For `COc1cc(/C=N/Nc2nn3cnnc3c3ccccc23)cc(OC)c1OC` the value was -1.1%; for `COc1ccc(/C=C(/NC(=O)c2ccc(C)cc2)c2nc3ccccc3[nH]2)cc1OC`, -9.9%; for `CC1CCCCC1NC(=O)C1CCCN1S(=O)(=O)c1cccc2nsnc12` (stereo unspecified), -27%.
Turning to `Nc1ccc(-c2sc(N)nc2-c2ccccc2)cc1`, the inhibition was 1.6%.
For `Cc1ccc(NC(=S)Nc2ncccc2C)c(C)c1`, the inhibition was 8.4%.
